High-throughput results as filed in PubChem BioAssay.
USP1 inh: Inhibitors of USP1/UAF1: Primary Screen. recombinant USP1/UAF1, Ub-Rhodamine cleavage fluorescence. 390,000 tested, 0.23% active. Potency, µM (top dose mostly 57.1 µM), for the others: top-dose activity change, negative = inhibition, hits mostly inhibitors; note: potency is the fitted concentration of half-maximal effect; nearly all actives have a fitted effect of over 60% in size
Target sequence (O94782 whole entry, looked up): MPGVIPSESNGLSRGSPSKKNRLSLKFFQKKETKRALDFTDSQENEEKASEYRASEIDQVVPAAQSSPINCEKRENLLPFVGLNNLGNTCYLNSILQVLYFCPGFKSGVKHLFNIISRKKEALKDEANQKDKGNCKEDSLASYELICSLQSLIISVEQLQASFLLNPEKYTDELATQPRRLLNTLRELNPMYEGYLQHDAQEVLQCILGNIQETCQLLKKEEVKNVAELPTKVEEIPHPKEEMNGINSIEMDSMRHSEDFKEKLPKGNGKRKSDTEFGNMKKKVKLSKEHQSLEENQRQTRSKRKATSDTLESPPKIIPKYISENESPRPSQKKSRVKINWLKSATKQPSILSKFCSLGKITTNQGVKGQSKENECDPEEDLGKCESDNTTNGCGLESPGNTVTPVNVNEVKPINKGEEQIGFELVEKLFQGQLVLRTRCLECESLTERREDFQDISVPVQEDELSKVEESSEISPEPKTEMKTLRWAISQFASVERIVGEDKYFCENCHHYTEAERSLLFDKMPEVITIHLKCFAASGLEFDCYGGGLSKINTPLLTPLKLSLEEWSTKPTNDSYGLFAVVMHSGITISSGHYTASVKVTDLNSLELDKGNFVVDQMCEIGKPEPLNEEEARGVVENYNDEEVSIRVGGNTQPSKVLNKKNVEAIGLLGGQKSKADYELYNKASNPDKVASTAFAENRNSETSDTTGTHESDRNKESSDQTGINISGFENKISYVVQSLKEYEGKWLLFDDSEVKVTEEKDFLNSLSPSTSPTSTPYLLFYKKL
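USP1/UAF1 complex at 1 nM was preincubated with compound for 15 min at room temperature, then Ub-Rho substrate (150nM final) was added. Fluorescence (480/540 nm) was read kinetically, 6 reads every 60 seconds.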
Coupling enz: qHTS Assay for Inhibitors of Fructose-1,6-bisphosphate Aldolase from Giardia Lamblia: Coupling assay counterscreen. coupling enzyme system counterscreen, AmpLite Red fluorescence. activity change, negative = inhibition, % at 58.2 µM, hits read low. 290,000 tested, 0.67% active. AID 2472, 2010; in the data active = activity change below about -30%
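Fluorescence at 525 nm excitation and 598 nm emission measured inhibition of the coupled detection system without aldolase. Compounds (at 57.5 uM final) were preincubated 10 min at room temperature with coupling enzyme reagent before a 20 min substrate/AmpLite Red step.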
Tau ThT inhib: qHTS for Inhibitors of Tau Fibril Formation, Thioflavin T Binding; Microtubule-associated protein tau (Homo sapiens), P10636; recombinant tau K18 P301L, heparin-induced fibrillization, ThT fluorescence; Potency, µM (top dose mostly 57.4 µM), for the others: at the highest dose activity, negative = inhibition, hits mostly inhibitors; 270,000 tested, 2.1% active; AID 1460, 2008; note: potency is the fitted concentration of half-maximal effect; nearly all actives have a fitted effect of over 55% in size
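K18 P301L tau (15 uM + 0.24 uM Alexa 594-tagged), heparin 20 uM, NaOAc pH 7, 6 h 37 C; ThT 30 uM, 1 h RT, ex 450/em 510 nm.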
Tau FP inhib: qHTS for Inhibitors of Tau Fibril Formation, Fluorescence Polarization; K18 P301L tau heparin fibrillization, Alexa594 FP, 6 h; AID 1468, 2008; Potency, µM (doses to about 57.7 µM), for the others: top-dose activity, negative = inhibition, hits mostly inhibitors; 280,000 tested, 0.39% active; Microtubule-associated protein tau (Homo sapiens), P10636; note: potency is the fitted concentration of half-maximal effect; nearly all actives have a fitted effect of over 55% in size
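FP of Alexa 594-tau after heparin (20 uM) induction. Substrate: human K18 P301L, 15 uM unlabeled, 0.24 uM labeled. Buffer 100 mM sodium acetate pH 7. 6 hr, 37 C.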
Tau fluor counter: Counterscreen qHTS for Inhibitors of Tau Fibril Formation, Fluorescence Polarization; tau K18 P301L Alexa594 fluorescence, heparin fibrillization; Potency, µM (series often up to 57.7 µM), without a hit: top-dose activity change, negative = decrease; 280,000 tested, 0.93% active; note: potency is the fitted concentration of half-maximal effect; nearly all actives have a fitted effect of over 55% in size
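Human tau K18 P301L (15 uM unlabeled, 0.24 uM Alexa 594-labeled) in 100 mM sodium acetate pH 7 with 20 uM heparin, 6 hr at 37 C. ThT 30 uM added, 1 hr ambient; Alexa 594 FP and total fluorescence read at 555/632 nm.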
Starred values were filed as active, the others as inactive; ? = inconclusive; . = no result given; ! = a repeat was not active; [ ] = remark or other dose. A selection: hits, their analogues and other compounds. The true share with any hit is near 2.3%. Unless noted, calls come from the whole dose curve; as a rule, active = well fitted curve in the direction sought with a large enough effect; inconclusive = small, poorly fitted or top-dose-only effect, or another doubt; inactive = no such curve, though single readings can be large; an effect the other way counts as inactive or inconclusive. % is set by controls: 0 for no effect and ±100 for the full control effect.

SMILES | USP1 inh | Coupling enz | Tau ThT inhib | Tau FP inhib | Tau fluor counter
Cc1ccc(C)c(Cn2c(=O)cc(C)c3c(C)nn(-c4cccc(F)c4)c32)c1 | 3.6% | . | -13.5% | -17.3% | -16.0%
Cc1ccc(C)n1-c1ccc(N2CCOCC2)c([N+](=O)[O-])c1 | -12.0% | -19.3 | ? | -6.1% | -25.3%
CCCCCCCc1cc2c(cn1)C(=O)C(C)(OC(C)=O)C(O)=C2Cl (stereo not drawn) | . | -1.6 | ? | ? | -22.6%
COc1ccc(OC)c(NC(=O)CSc2ncc3c(n2)-c2ccccc2N(C)S3(=O)=O)c1 | ? | . | -1.0% | 4.1% | -26.1%
NNc1nncc2ccccc12 | . | -58.8*! | ? | ? | -12.3%
COc1ccc(COc2cc(-c3cccc(OC)c3)nc3ccc(NC(=O)c4ccc(Cl)cc4)cc23)cc1 | -15.6% | 2.5 | -10.1% | 20µM* | -12.0%
COc1ccccc1-c1cn[nH]c1-c1ccc(O)cc1O | -11.7% | -4.4 | . | . | .
C/C(CC(=O)Nc1ccc(N(C)C)cc1)=N\NC(=O)Cc1csc(N)n1 | -0.7% | -31.6* | -4.3% | -3.5% | -4.4%
O=C1S/C(=C\c2ccc(N3CCOCC3)o2)C(=O)N1Cc1ccc(F)cc1 | 5.62µM* | -35.6* | -15.9% | -2.7% | -4.3%
CC1CCN(C(=O)CN2CC(C)Sc3ccccc32)CC1 (stereo not drawn) | -5.3% | . | -1.0% | 7.5% | -11.2%
Cn1cc(/C=C/c2cc[n+](C)cc2)c2cc(Cl)ccc21 | -17.7% | -2.1 | . | . | .
COc1ccc(NC(=O)/C(Cl)=C(/Cl)S(=O)(=O)Cc2ccc(C)cc2)cn1 | ? | 0.5 | 8.91µM* | ? | -24.7%
Cc1cccc(C)c1NC(=O)CN(C)S(=O)(=O)c1ccc2[nH]c3c(c2c1)CCCC3 | ? | . | 1.9% | 16.9% | ?
COc1cc(/C=C2\SC(=Nc3ccccc3)N(CCc3c[nH]c4ccccc34)C2=O)ccc1OC(C)C(=O)O (stereo not drawn) | 1.1% | 0.8 | ? | -12.4% | ?
CC(C)CN=Cc1c(O)c([N+](=O)[O-])cc2oc3c(c12)CCCC3 | 1.2% | -32.1* | 4.47µM* | ? | ?
COc1ccc(-c2cc(C(C)=O)c(C)n2CCC(=O)NCc2ccc(F)cc2)cc1 | 3.4% | . | -13.7% | 5.3% | -14.3%
Cc1nc(N2CCc3ccccc3C2)[nH]c(=O)c1Cc1ccccc1 | -18.3% | 3.6 | 3.9% | 3.0% | 0.6%
CCC(=O)N1CCc2cc(S(=O)(=O)CCC(=O)Nc3cc(Cl)ccc3OC)ccc21 | -10.6% | . | ? | ? | ?
Cc1[nH]c2ccccc2c1/C=N/NC(=O)c1cccc(S(=O)(=O)Nc2cccc(C(F)(F)F)c2)c1 | -7.2% | -19.9 | ? | ? | 8.91µM*[quencher]
CC(C)(C)OC(=O)N1CCN(c2ccc([N+](=O)[O-])cc2)CC1 | -22.1% | 1.4 | 3.98µM* | -1.9% | -13.8%
CCCCC(=Nc1ccc(N)cc1)C1=C(O)C(C(=O)OC)C(C)(C)CC1=O (stereo not drawn) | ? | -39.9* | 10µM* | 25.1µM* | 7.94µM*[quencher]
O=C(NCCNc1ccc([N+](=O)[O-])cc1)c1ccc(Cl)cc1 | -11.1% | -1.3 | 8.91µM* | -0.8% | -29.4%
Cc1cc(C)c2c(N)c(C(=O)NC3CCCC3)sc2n1 | -18.9% | -5.8 | -14.9% | 3.7% | -7.0%
O=C1OC2(CCCCC2)OC(=O)C1=CNc1ccc2c(c1)OCO2 | 2.1% | -9.9 | 0.8% | 1.5% | -10.8%
O=c1c(O)cccc2cc(O)c(O)c(O)c12 | ? | -36.5* | 3.16µM* | 11.2µM* | 2.51µM*[quencher]
CC(NC(=O)c1ccc(NC(=O)c2nsc3ccccc23)cc1)c1ccccc1 (stereo not drawn) | 2.8% | . | 11.8% | -18.2% | -13.7%
CNC(=O)Cn1cc(S(=O)(=O)Cc2ccccc2F)c2ccccc21 | -21.8% | . | 7.5% | 0.0% | 5.2%
COc1ccc(-c2csc3nc(-c4ccccc4C)oc(=O)c23)cc1OC | 1.1% | . | -9.6% | -14.9% | -14.2%
